The record followed here is PubChem BioAssay (Tox21).

Assay [1] is described as follows: A CellTox Green Cytotoxicity Assay to monitor cytotoxicity in HepG2 cells - 8 hour (AID 1224890). Note: nearly all actives have a fitted effect of over 45% in size. In outline:
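Continuous culture of HepG2 cells with a membrane-impermeant DNA dye; rising fluorescence marks dead cells. Compound exposure lasted up to 40 h at 37 C, with reads every 8 h from 0 h.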

Assay [2] in a line: qHTS assay to identify small molecule antagonists of the estrogen receptor alpha (ER-alpha) signaling pathway using the BG1 cell line in the presence of 0.1 nM 17-beta-estradiol - cell viability counter screen (AID 1259241). Note: nearly all actives have a fitted effect of over 40% in size. In outline:
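Estradiol-stimulated (0.1 nM) VM7Luc4E2 cells exposed to compounds 22 hr; viability measured by fluorescence of cleaved CellTiter-Fluor substrate after 30 min.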
Background: qHTS replaces the single test concentration by a dilution series.

Assay [3] can be described thus: qHTS assay to identify small molecule antagonists of the androgen receptor (AR) signaling pathway using the MDA cell line in the presence of 0.5 nM R1881 - cell viability counter screen (AID 1259242). Note: nearly all actives have a fitted effect of over 45% in size. In outline: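 Fluorescence from CellTiter-Fluor, which reports protease activity of live cells, was read 30 min after reagent addition to MDA-kb2 cells that had been incubated 16 hr with compound and 0.5 nM R1881.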

Assay [4] concerns the target Estrogen receptor (Homo sapiens) (UniProt P03372). As to the kind of experiment: qHTS assay to identify small molecule antagonists of the estrogen receptor alpha (ER-alpha) signaling pathway using the BG1 cell line in the presence of 0.1 nM 17-beta-estradiol (AID 1259244). Note: nearly all actives have a fitted effect of over 50% in size. In outline: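 Quantitative high-throughput screen in VM7Luc4E2 cells: compound plus 0.1 nM E2 (final), 22 h, 37C, 5% CO2; ONE-Glo added, 30 min room temperature, luminescence measured.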

Assay [5] can be described thus: qHTS assay to identify small molecule HDAC inhibitors (AID 1259364). For activity change, negative = inhibition: top concentration of the series differs between compounds. Note: nearly all actives have a fitted effect of over 45% in size. Note: potency is the fitted concentration of half-maximal effect. In outline: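 Endogenous HDAC class I/II activity was measured in wild-type HCT-116 cells by HDAC-Glo luminescence after 2 h compound treatment.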
A short description of assay [6]: qHTS assay to identify small molecule HDAC inhibitors - cell viability counter screen (AID 1259365). Note: series mostly up to about 92 µM; nearly all actives have a fitted effect of over 50% in size. In outline:
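After overnight seeding at 1,500 cells per well, wild-type HCT-116 cultures took up compounds in DMSO for 2hr at 37 C. Viable cell content came from luminescence with CellTiter-Glo.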

Assay [7] in a line: qHTS assay to identify small molecule agonists of the sonic hedgehog signaling (Shh) pathway - cell viability counter screen (AID 1259366). Note: nearly all actives have a fitted effect of over 50% in size. In outline:
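Same-well cytotoxicity read. Gli1-Luc reporter 3T3 cells; compounds 24hr, 37C/5% CO2; CellTiter-Fluor fluorescence.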

Assay [8] in a line: qHTS assay to identify small molecule antagonists of the sonic hedgehog signaling (Shh) pathway - cell viability counter screen (AID 1259367). Note: nearly all actives have a fitted effect of over 55% in size. In outline:
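Seed 3T3 Gli1-Luc cells at 2,000 per well; incubate 4 hr; add compound in DMSO, then conditioned medium; incubate at 37C with 5% CO2; add CellTiter-Fluor after 23 hr; read fluorescence 1 hr later.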

Assay [9] can be described thus: qHTS assay to identify small molecule phospholipidosis (PLD) inducers (AID 1259344; active = well fitted curve in the direction sought with a large enough effect; an effect the other way counts as inactive or inconclusive). In outline: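 Quantitative HTS in HepG2: compound plus LipidTOX Red dye for 24 h, paraformaldehyde fixation with Hoechst 33342, widefield high-content imaging; amiodarone as positive and DMSO as negative control.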

Each structure is given as a SMILES string. A number with no mark means an inactive call. Inconclusive results are not listed. Calls of active or inactive are those of the source. Unless noted, calls come from the whole dose curve; as a rule, active = well fitted curve in the direction sought with a large enough effect in the repeat runs; inconclusive = weak or mixed curves; inactive = no such curve, though single readings can be large; an effect the other way counts as inactive or inconclusive.
% is set by controls: 0 for no effect and ±100 for the full control effect.

Estrogen receptor (Homo sapiens), sequence (P03372 whole entry, looked up): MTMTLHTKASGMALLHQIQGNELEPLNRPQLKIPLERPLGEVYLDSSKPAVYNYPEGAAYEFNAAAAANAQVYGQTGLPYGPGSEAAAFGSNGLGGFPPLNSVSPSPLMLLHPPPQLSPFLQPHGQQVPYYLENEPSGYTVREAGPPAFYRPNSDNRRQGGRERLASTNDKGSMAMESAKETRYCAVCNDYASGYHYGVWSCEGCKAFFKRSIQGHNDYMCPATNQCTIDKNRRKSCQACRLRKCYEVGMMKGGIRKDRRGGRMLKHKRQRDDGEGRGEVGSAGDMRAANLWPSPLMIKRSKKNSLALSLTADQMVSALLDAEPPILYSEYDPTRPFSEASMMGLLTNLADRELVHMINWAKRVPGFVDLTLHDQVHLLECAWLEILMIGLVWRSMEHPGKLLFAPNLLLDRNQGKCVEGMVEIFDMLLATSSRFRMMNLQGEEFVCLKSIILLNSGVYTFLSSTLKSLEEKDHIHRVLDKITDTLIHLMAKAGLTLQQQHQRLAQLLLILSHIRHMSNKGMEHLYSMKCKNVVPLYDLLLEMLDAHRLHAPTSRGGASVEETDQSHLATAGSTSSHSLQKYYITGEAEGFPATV

`CC(C)CC(=O)O`: the call in assay [1], in assay [3] and in [6] was inactive. For the same molecule, the Potency result in assay [2], in [4], in [5] and in assay [7] was “inactive” in each case.
Take `CCCCCCCCC1CCC(=O)O1` (centres undefined): the molecule was called inactive in [1], in [3] and in assay [6]. The Potency entry in assay [2], in [4], in [5], in assay [7] and in assay [8] was “inactive” throughout.
For `Nc1cccc(O)c1`, the result in assay [1], in assay [3] and in assay [6] was inactive. Also, the Potency entry in assay [2], in assay [4], in assay [5], in assay [7] and in assay [8] was “inactive” throughout.
With `O=C1CC(c2ccc(Cl)cc2)CC(=O)N1`, the result in [1], in assay [3] and in [6] was inactive. In addition, the Potency entry in assay [2], in assay [4], in assay [5] and in assay [7] was “inactive” in each case.
Regarding `C[C@@H](Oc1ccc(CNC(=O)c2cccnc2Oc2ccc3c(c2)OCO3)c(F)c1)C(=O)O`, the outcome in assay [1], in assay [3] and in assay [6] was inactive. Also, the Potency result in assay [2], in assay [4], in assay [5], in assay [7] and in assay [8] was “inactive” throughout.
Consider `Cc1ccc2c(c1)OCC(=O)CO2`, for which the result in [1], in assay [3] and in assay [6] was inactive. In addition, the Potency entry in assay [2], in assay [4], in [5], in [7] and in assay [8] was “inactive” throughout.
Take `CCCCCCCCSCC`: the call in assay [1], in assay [3] and in assay [6] was inactive. Moreover, the Potency result in [2], in assay [4], in assay [5] and in assay [7] was “inactive” each time.
On to `O=C(CCNNC(=O)c1ccncc1)NCc1ccccc1`, for which the result in assay [1], in assay [3], in [9] and in assay [6] was inactive. Also, the Potency entry in [2], in assay [4] and in assay [7] was “inactive” each time.
`CC(C)CCCC(C)(C)O`: the molecule was called inactive in assay [1], in [3] and in [6]. Also, the Potency result in [2], in [4], in assay [5], in assay [7] and in [8] was “inactive” throughout.
Regarding `CC(N)C(=O)OC(C)(C)Cc1ccc(Cl)cc1` (centres undefined), the result in [1], in [3] and in assay [6] was inactive. Further, the Potency entry in assay [2], in assay [4], in assay [5] and in assay [7] was “inactive” throughout.
For the molecule `CC(C)N(c1ccccc1)C(C)C`, the result in [1], in assay [3] and in assay [6] was inactive. Further, the Potency entry in assay [2], in assay [4], in assay [5], in assay [7] and in assay [8] was “inactive” each time.
On to `O=C1c2ccccc2C(=O)c2cc(S(=O)(=O)O)ccc21`, for which the outcome in [1], in assay [3] and in assay [6] was inactive. The Potency result in assay [2], in assay [4] and in assay [7] was “inactive” each time. Also, the Potency in assay [5] is 2.44 µM (active).
Take `O=S(=O)(O)c1cc(O)c2ccc(Nc3ccccc3)cc2c1`: the outcome in assay [1], in assay [3] and in assay [6] was inactive. Besides, the Potency result in assay [2], in assay [4], in [7] and in [8] was “inactive” in each case. Further, the Potency in assay [5] was 24.3 µM (active).
Take `Cc1ccccc1C(=O)Nc1ccc(C(=O)N2CCCC(N(C)C)c3ccccc32)cc1` (centres undefined): the call in [1], in [3] and in assay [6] was inactive. Besides, the Potency result in [2], in [4] and in assay [5] was “inactive” throughout.
In the case of `CCCCN`, the molecule was called inactive in [1], in assay [3] and in assay [6]. Moreover, the Potency result in assay [2], in [4], in assay [5], in [7] and in assay [8] was “inactive” throughout.
As for `Cc1ccsc1/C=C/C1=NCCCN1C`, the molecule was called inactive in assay [1], in assay [3], in [9] and in [6]. Moreover, the Potency result in assay [2], in [4], in assay [7] and in assay [8] was “inactive” throughout.
Regarding `CCOC(=O)/C=C/c1ccccc1`, the molecule was called inactive in assay [1], in [3] and in assay [6]. Moreover, the Potency result in assay [2], in [4], in [5], in assay [7] and in assay [8] was “inactive” each time.
For the molecule `Cc1ccc(C=O)cc1C`, the result in assay [1], in assay [3] and in assay [6] was inactive. The Potency entry in assay [2], in assay [4], in assay [5], in assay [7] and in [8] was “inactive” in each case.
Consider `CCCCCCCC/C=C\CCCCCCCC(=O)OCCCC`, for which the cytotoxicity increase in [1] was -0.525% [at 15.8 µM]. For the same molecule, the results for the activity change, negative = cytotoxicity in assay [2] and in [6] were -3.36% [at 19 µM] and -0.686% [at 19 µM], respectively. For the same molecule, the viability change, negative = cytotoxic in assay [3] is -4.19% [at 19 µM]; in [7] it was -5.96% [at 19 µM]; in assay [8] it was 1.8% [at 19 µM]. In addition, the activity change, negative = inhibition in assay [4] is -2.58% [at 19 µM]; in [5] it was 2.78% [at 19 µM].
